PubChem BioAssay AID720650 (Broad Institute, 2013)
Activity calls are given as the source filed them. How the calls were made is not given here.

Assay: C difficile toxins, biochemical counterscreen, UDPG substrate absence, confirmatory dose response (AID 720650)
Conditions: series mostly up to 19.5 µM
With `COCCCNC(=O)C1CCN(S(=O)(=O)c2c(C)noc2/C=C\c2ccc(OC)cc2)CC1` the AC50 was “inactive”.
In the case of `Cc1ccc(-c2cc(C(=O)NNC(=O)c3csc(N4CCOCC4)n3)c3ccccc3n2)cc1`, the AC50 is reported as “inactive”.
For `COc1ccc(Cl)cc1NC(=O)CSc1nnc(-c2ccco2)o1`, the AC50 was > 39 µM (inactive).
In the case of `COc1ccc(C(=O)Nc2ccc3c(c2)C(=O)N(C)[C@@H]2CC[C@H](CC(=O)NCC4CC4)O[C@@H]2CO3)cc1`, the AC50 is reported as “inactive”.
In the case of `COc1c2ccc(C(=O)NCCCCc3ccccc3)cc2nn1C`, the AC50 is reported as “inactive”.
With `COc1ccccc1CNC(=O)CN(c1ccc(C)cc1)S(=O)(=O)c1c(C)n[nH]c1C` the AC50 was “inactive”.
In the case of `COc1ccc(C(O)(C(C)C)C(CN2CCOCC2)c2ccccc2)cc1` (centres undefined), the AC50 is reported as “inactive”.
For `Cc1cccc(CN2CCN(c3ncccn3)CC2)c1`, the AC50 was “inactive”.
For `CC(=O)Nc1n[nH]c(=S)s1`, the AC50 was > 39 µM (inactive).
With `Cc1cc(C)nc(/N=C(\N)Nc2ccccc2-c2ccccc2)n1` the AC50 was > 39 µM (inactive).
In the case of `CCOC(=O)/C(=N/Nc1ccc(Br)cc1)N1CC(C)OC(C)C1` (centres undefined), the AC50 is reported as 0.615 µM (active).
With `CC(=O)N1CC[C@@H]2[C@@H](CO)N(C)c3ccc(-c4ccccc4)cc3[C@@H]21` the AC50 was 7.4 µM (active).
With `O=S(=O)(Oc1ccccc1-c1ccccc1)c1ccccc1` the AC50 was “inactive”.
For `Cc1cc(C)c(S(=O)(=O)c2ccc(Cl)cc2C)c(Cl)n1`, the AC50 was > 39 µM (inactive).
For `CC1C(=O)NN=C1c1ccc([N+](=O)[O-])cc1` (centres undefined), the AC50 was “inactive”.
In the case of `Oc1ccc(/C=N/N2CCN(Cc3ccccc3)CC2)cc1`, the AC50 is reported as > 39 µM (inactive).
In the case of `Nc1nnn(CC(=O)N/N=C/c2ccc(O)cc2)n1`, the AC50 is reported as 16.5 µM (active).
For `CCCSc1nc2c([nH]1)c(=O)n(C)c(=S)n2C`, the AC50 was “inactive”.
With `CCOc1cc(NC(=S)NCC2CCCO2)c(OCC)cc1NC(=O)c1ccc(F)cc1` (centres undefined) the AC50 was “inactive”.
In the case of `O=[N+]([O-])c1cc(Br)ccc1NS(=O)(=O)c1ccccc1`, the AC50 is reported as > 39 µM (inactive).
In the case of `Fc1ccc(/C=C\c2nccc3c2[nH]c2ccccc23)cc1`, the AC50 is reported as “inactive”.
In the case of `O=C(NC(=S)Nc1ccc(O)cc1)c1ccccc1Cl`, the AC50 is reported as 13.3 µM (active).
In the case of `Nc1cc(N)cc(C(=O)OCC(=O)Nc2cc(S(=O)(=O)N3CCCCC3)ccc2Cl)c1`, the AC50 is reported as “inactive”.
In the case of `CC(OC(=O)[C@@H](NC(=O)OCc1ccccc1)C(C)C)C(=O)Nc1ccc(N2CCOCC2)cc1` (some centres undefined), the AC50 is reported as “inactive”.
With `COc1cc(/C=N/NC2=NCCCCC2)ccc1O` the AC50 was “inactive”.
With `CC(C)(C)c1cc(Cl)c(O)c(NC(=S)NC(=O)c2cccnc2)c1` the AC50 was “inactive”.
With `COc1ccc2nccc(/C=C/c3ccnc4ccc(OC)cc34)c2c1` the AC50 was “inactive”.
In the case of `CN(C)c1ccc(/C=C/c2cccc[n+]2[O-])cc1`, the AC50 is reported as “inactive”.
For `C=CCNc1n[nH]c(=S)s1`, the AC50 was > 39 µM (inactive).
In the case of `CN(C)/C=C(\C#N)C(=O)Nc1ccc(O)cc1F`, the AC50 is reported as 9.11 µM (active).
For `Oc1ccc(NC(=S)Nc2ccccc2)cc1`, the AC50 was 18.6 µM (active).
In the case of `O=C(NNC(=O)c1cccc2ccccc12)c1cccc(F)c1`, the AC50 is reported as “inactive”.
In the case of `O=C(CC(=O)N/N=C/c1ccc(O)cc1)N/N=C/c1ccc(O)cc1`, the AC50 is reported as 9.03 µM (active).
For `CC(=O)Nc1cnc(-c2ccccc2O)cn1`, the AC50 was 15.3 µM (active).
For `CC(C)=CCOc1c2occc2cc2ccc(=O)oc12`, the AC50 was > 39 µM (inactive).
With `C/C(=N\Nc1ccc([N+](=O)[O-])cc1)c1cccc(N)c1` the AC50 was 1.42 µM (active).
For `Cc1[nH]c(-c2ccc(F)cc2)cc1C(=O)N1CCN(c2ccccc2)CC1`, the AC50 was “inactive”.
In the case of `COc1ccccc1N1CC(O)=C(c2nc3ccccc3s2)C1=N`, the AC50 is reported as > 39 µM (inactive).
With `COc1ccccc1/C=C/c1onc(C)c1S(=O)(=O)N1CCC(C(=O)NC(C)C)CC1` the AC50 was “inactive”.
